# In PubChem BioAssay (NCATS):
# Inconclusive results are not listed. Where a call stands in place of a potency, no number is given. The source made the active and inactive calls. Calls come from the whole dose curve; as a rule, active = well fitted curve in the direction sought with a large enough effect; inconclusive = small, poorly fitted or top-dose-only effect, or another doubt; inactive = no such curve, though single readings can be large; an effect the other way counts as inactive or inconclusive.
# Experiments:
# [1] = tested on: Zika virus NS2B-NS3 protease; assay: Primary screen GU AMC qHTS for Zika virus inhibitors (AID 1347154); note: nearly all actives have a fitted effect of over 70% in size; note: potency is the fitted concentration of half-maximal effect
# Outline: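 Fluorogenic AMC-substrate cleavage by noncovalent NS2B-NS3 protease complex (25 nM, pH 8.0 Tris buffer with Tween 20) followed for 15 minutes at room temperature (~20% conversion). Percent inhibition from ex340/em450 signal change, fitted by 4-parameter Hill equation.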
# [2] = tested on: Zika virus NS2B-NS3 protease (unlinked complex); assay: Primary screen GU Rhodamine qHTS for Zika virus inhibitors: Unlinked NS2B-NS3 protease assay (AID 1347159); note: nearly all actives have a fitted effect of over 60% in size
# Outline: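 Percent inhibition came from the 15-min rise in Rhodamine110 fluorescence (1.5 microM substrate, ~15% conversion), normalized to no-inhibitor and no-enzyme wells and Hill-fitted. Unlinked protease, 25 nM, pH 8.0 Tris buffer; compounds up to 114 microM, 15-min preincubation.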
# [3] = tested on: Zika virus NS2B-NS3 protease (linked construct); assay: Primary screen NINDS Rhodamine qHTS for Zika virus inhibitors (AID 1347160); note: nearly all actives have a fitted effect of over 55% in size
# Outline: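 Rhodamine110-peptide cleavage (1.5 µM substrate) by 25 nM linked NS2B-NS3 enzyme at pH 8.0 (Tris, Tween 20), after 15 min RT preincubation with compounds; 15-min fluorescence change normalized to controls and Hill-fitted.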
# [4] = qHTS to identify inhibitors of the type 1 interferon - major histocompatibility complex class I in skeletal muscle: primary screen against the NCATS LOPAC collection (AID 1347405);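 note: human myoblasts with HiBiT tag on endogenous HLA-B stimulated by IFN-beta; lytic HiBiT luminescence reporting HLA-B protein level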; note: potency is the fitted concentration of half-maximal effect
# Outline: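 IFN-beta-stimulated (4 ng/ml) HLA-B HiBiT knock-in myoblasts, compound-treated 24 hrs up to 46 uM final; signal via LgBiT complementation and furimazine luminescence.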
# [5] = qHTS to identify inhibitors of the type 1 interferon - major histocompatibility complex class I in skeletal muscle: primary screen against the NCATS Pharmaceutical Collection (AID 1347407);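 note: luminescence of HiBiT knocked into endogenous HLA-B as interferon-induced MHC class I level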
# Outline: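 Cells were seeded with 4 ng/ml IFN-beta, incubated 1 h, then dosed with compounds over eight 1:5 steps up to 46 uM final. After 24 h at 37 C, HiBiT lytic reagent was added and luminescence read after 10 min lysis in the dark.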
# [6] = qHTS for inhibitors of adenylyl cyclases using a fission yeast platform: a pilot screen against the NCATS LOPAC library (AID 1347410)
# Outline: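 Growth medium went into the plates first, then compounds were pinned (final up to 57 µM), then CHP2027 yeast were added. Plates were incubated overnight (18 h) at 30C in the dark, and GFP was measured by laser scanning cytometry.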
# [7] = qHTS to identify inhibitors of the type 1 interferon - major histocompatibility complex class I in skeletal muscle: primary screen against the NCATS Mechanism Interrogation Plate v5.0 (MIPE) Libary (AID 1347411); note: nearly all actives have a fitted effect of over 65% in size; note: potency is the fitted concentration of half-maximal effect
# Outline: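 IFN-beta-driven (4 ng/ml) HLA-B-HiBit expression in CRISPR-tagged C25cl48 myoblasts; compounds 11-pt, 1:3, max 46 uM, 24 hr exposure; lytic NanoLuc complementation luminescence.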
# [8] = molecular target: Protein phosphatase 1D (Homo sapiens) (UniProt O15297); assay: RapidFire Mass Spectrometry qHTS Assay for Modulators of WT P53-Induced Phosphatase 1 (WIP1) (AID 1347424);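 note: amount of dephosphorylated VEPPL-S-QETFS peptide product formed by WIP1; series mostly up to about 63 µM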
# Chain of Protein phosphatase 1D (Homo sapiens) (O15297 whole entry, looked up): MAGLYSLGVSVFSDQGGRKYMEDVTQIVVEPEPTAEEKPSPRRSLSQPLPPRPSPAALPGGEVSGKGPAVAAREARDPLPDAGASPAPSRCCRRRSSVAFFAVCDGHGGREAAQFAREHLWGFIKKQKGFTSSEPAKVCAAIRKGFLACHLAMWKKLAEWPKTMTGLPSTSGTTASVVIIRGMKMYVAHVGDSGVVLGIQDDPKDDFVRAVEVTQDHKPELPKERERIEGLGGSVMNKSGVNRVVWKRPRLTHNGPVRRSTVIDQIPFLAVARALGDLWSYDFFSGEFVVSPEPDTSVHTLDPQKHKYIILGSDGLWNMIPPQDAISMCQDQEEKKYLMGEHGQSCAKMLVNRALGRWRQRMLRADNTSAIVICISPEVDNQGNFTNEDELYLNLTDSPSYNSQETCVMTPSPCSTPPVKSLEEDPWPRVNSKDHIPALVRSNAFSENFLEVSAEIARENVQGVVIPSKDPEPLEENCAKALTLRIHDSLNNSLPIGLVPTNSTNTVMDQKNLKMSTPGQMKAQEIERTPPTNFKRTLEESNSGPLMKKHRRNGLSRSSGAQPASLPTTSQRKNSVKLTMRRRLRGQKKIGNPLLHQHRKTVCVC
# Outline: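 RapidFire mass spectrometry measured dephosphorylated peptide after 5 min room-temperature reaction of 2 uM VEPPL-pS-QETFS with 10 nM WIP1 (50 mM Tris-HCl pH 7.5, 30 mM MgCl2, 0.1 mM EGTA, BSA), following 1 hr compound preincubation; 1 uM isotope-labelled product standard.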
# [9] = molecular target: Protein phosphatase 1D (Homo sapiens) (UniProt O15297); assay: Rhodamine-PBP qHTS Assay for Modulators of WT P53-Induced Phosphatase 1 (WIP1) (AID 1347425)
# Outline: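 The read-out is the change in Rhodamine-PBP fluorescence (f1 - f0, ex 525/em 598 nm) as Pi is released, read each minute for 11 min. Final reaction: 5 nM WIP1, 10 uM phosphopeptide VEPPL-pS-QETFS, 10 uM Rh-PBP, 50 mM Tris-HCl pH 7.5, 30 mM MgCl2. Compound was preincubated with enzyme for 1 hour at room temperature.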
structure (smiles),measurement,setting,value
CCCS(=O)(=O)Nc1ccc(F)c(C(=O)c2c[nH]c3ncc(Cl)cc23)c1F,Potency,[1],inactive
same,Potency,[2],inactive
same,Potency,[3],inactive
CCCc1nn(C)c2c(=O)[nH]c(-c3cc(S(=O)(=O)N4CCN(C)CC4)ccc3OCC)nc12,Potency,[1],inactive
same,Potency,[2],inactive
same,Potency,[3],inactive
same,Potency,[4],inactive
same,outcome,[5],inactive
same,outcome,[6],inactive
same,Potency,[7],inactive
same,Potency,[8],inactive
same,outcome,[9],inactive
COc1ccccc1[C@H](c1cccc2ccccc12)[C@@](C)(C#N)C(=O)N1CCC(c2cccc(C(F)(F)F)c2)CC1,Potency,[1],inactive
same,Potency,[2],inactive
same,Potency,[3],inactive
same,Potency,[7],inactive
CCOc1ccn(-c2ccc(F)cc2)c(=O)c1C(=O)Nc1ccc(Oc2ccnc(N)c2Cl)c(F)c1,Potency,[1],inactive
same,Potency,[2],inactive
same,Potency,[3],inactive
same,Potency,[7],inactive
O=C1CCCC2=C1C(c1[nH]ncc1Cl)N=C(Nc1nc3ccccc3o1)N2 (stereo not drawn),Potency,[1],inactive
same,Potency,[2],inactive
same,Potency,[3],inactive
same,Potency,[7],inactive
CCCS(=O)(=O)Nc1ccc(F)c(C(=O)c2c[nH]c3ncc(-c4ccc(Cl)cc4)cc23)c1F,Potency,[1],inactive
same,Potency,[3],inactive
Cn1cnc2c(F)c(Nc3ccc(Br)cc3Cl)c(C(=O)NOCCO)cc21,Potency,[1],inactive
same,Potency,[2],inactive
same,Potency,[3],inactive
same,Potency,[7],inactive
same,Potency,[8],inactive
same,outcome,[9],inactive
Cc1cnc(Nc2ccc(OCCN3CCCC3)cc2)nc1Nc1cccc(S(=O)(=O)NC(C)(C)C)c1,Potency,[1],inactive
same,Potency,[2],inactive
same,Potency,[3],inactive
same,Potency,[7],5.23 µM (active)
CC[C@@H](C)[C@H](NC(=O)[C@H](CC1CCCCC1)NC(=O)c1ccno1)C(=O)N1CCC2(CCc3ccccc32)CC1,Potency,[1],inactive
same,Potency,[3],inactive
same,Potency,[7],inactive
O=c1[nH]c(-c2ccc(C(F)(F)F)cc2)nc2c1CSCC2,Potency,[1],inactive
same,Potency,[2],inactive
same,Potency,[3],inactive
same,Potency,[7],inactive
C#Cc1cccc(Nc2ncnc3cc(OCCOC)c(OCCOC)cc23)c1,Potency,[1],inactive
same,Potency,[2],inactive
same,Potency,[3],inactive
same,Potency,[8],inactive
same,outcome,[9],inactive
CS(=O)(=O)c1cccc(CNc2nc(Nc3ccc4c(c3)CCC(=O)N4)ncc2C(F)(F)F)c1,Potency,[1],inactive
same,Potency,[2],inactive
same,Potency,[3],inactive
same,Potency,[4],5.62 µM (active)
same,outcome,[6],inactive
same,Potency,[7],10.4 µM (active)
COc1cc(F)c(F)c(Nc2ccc(I)cc2F)c1NS(=O)(=O)C1(C[C@H](O)CO)CC1,Potency,[1],inactive
same,Potency,[3],inactive
Cc1cc(Nc2nc(N[C@@H](C)c3ncc(F)cn3)ncc2Cl)n[nH]1,Potency,[1],inactive
same,Potency,[2],inactive
same,Potency,[3],inactive
same,Potency,[7],1.04 µM (active)
CN(C(=O)c1ccc(F)cc1C(F)(F)F)C1CCN(c2nnc(-c3ccnn3C)c3ccccc23)CC1,Potency,[1],inactive
same,Potency,[2],inactive
same,Potency,[3],inactive
same,Potency,[7],inactive
CN(C)c1ccc(C2Nc3ccc4ccccc4c3C3=C2C(=O)CC(C)(C)C3)cc1Br (stereo not drawn),Potency,[1],inactive
same,Potency,[2],inactive
same,Potency,[3],inactive
same,Potency,[7],inactive
CCC(C)n1ncn(-c2ccc(N3CCN(c4ccc(OC[C@H]5CO[C@](Cn6cncn6)(c6ccc(Cl)cc6Cl)O5)cc4)CC3)cc2)c1=O (stereo partly drawn),Potency,[1],inactive
same,Potency,[2],inactive
same,Potency,[3],inactive
same,outcome,[5],inactive
same,Potency,[7],inactive
same,Potency,[8],inactive
same,outcome,[9],inactive
COc1nc(-c2ccc3c(c2)OCO3)n(-c2ccc(NC(=O)CSc3ccccc3)cc2)n1,Potency,[1],inactive
same,Potency,[2],inactive
same,Potency,[3],inactive
same,Potency,[7],inactive
Cc1ccnc(NS(=O)(=O)c2ccc(NC(=O)Nc3ccc(S(=O)(=O)Nc4nccc(C)n4)cc3)cc2)n1,Potency,[1],24.1 µM (active)
same,Potency,[2],inactive
same,Potency,[7],inactive
CCc1cncnc1N1CCN(Cc2nc3ccc(C(F)(F)F)cc3[nH]2)CC1,Potency,[1],inactive
same,Potency,[2],inactive
same,Potency,[3],inactive
same,Potency,[4],inactive
same,outcome,[6],inactive
same,Potency,[7],inactive
N#CC[C@H](C1CCCC1)n1cc(-c2ncnc3[nH]ccc23)cn1,Potency,[1],24.1 µM (active)
same,Potency,[2],inactive
same,Potency,[3],inactive
same,Potency,[7],inactive
CN(C)c1ccc(Nc2nc(N)n(C(=O)c3c(F)cccc3F)n2)cc1,Potency,[1],inactive
same,Potency,[2],inactive
same,Potency,[3],inactive
same,Potency,[7],16.5 µM (active)
CC(C)OC(=O)C1=CN(C(=O)c2ccc(F)c(F)c2)CC(C)(C)c2c1[nH]c1ccccc21,Potency,[1],inactive
same,Potency,[2],inactive
same,Potency,[3],inactive
same,Potency,[7],inactive
Cc1n[nH]c(C)c1Cc1sc2c(c1C(=O)N1C[C@H](O)CO1)c(=O)n(C)c(=O)n2CC(C)C,Potency,[1],inactive
same,Potency,[3],inactive
same,Potency,[7],inactive
O=C(Nc1cccnc1)N1CCC(Cc2cccc(Oc3ccc(C(F)(F)F)cn3)c2)CC1,Potency,[1],inactive
same,Potency,[3],inactive
CNC(=O)c1ccc(C)c(-n2c(C)cc(OCc3ccc(F)cc3F)c(Br)c2=O)c1,Potency,[1],inactive
same,Potency,[2],inactive
same,Potency,[3],inactive
same,Potency,[7],inactive
C[C@@H]1CN(Cc2ccc(F)cc2)[C@@H](C)CN1C(=O)c1cc2c(C(=O)C(=O)N(C)C)cn(C)c2cc1Cl,Potency,[1],inactive
same,Potency,[2],inactive
same,Potency,[3],inactive
same,Potency,[7],inactive
